Bioassay records deposited in PubChem by Paczesny and Yang Labs, IUPUI and University of Michigan.
ST2 IL33 inh – inhibitors of human ST2 (IL1RL1) binding to IL-33, primary screen, biochemical, AlphaLISA. Interleukin-1 receptor-like 1 (Homo sapiens), Q01638. AlphaLISA ST2-Fc/biotin-IL-33 interaction, 1 h. inhibition, % for hits at 17 µM. AID 1259354, 2018. 2.3% of 78,000 active; in the data active = inhibition above about 30%
Target sequence (Q01638 whole entry, looked up): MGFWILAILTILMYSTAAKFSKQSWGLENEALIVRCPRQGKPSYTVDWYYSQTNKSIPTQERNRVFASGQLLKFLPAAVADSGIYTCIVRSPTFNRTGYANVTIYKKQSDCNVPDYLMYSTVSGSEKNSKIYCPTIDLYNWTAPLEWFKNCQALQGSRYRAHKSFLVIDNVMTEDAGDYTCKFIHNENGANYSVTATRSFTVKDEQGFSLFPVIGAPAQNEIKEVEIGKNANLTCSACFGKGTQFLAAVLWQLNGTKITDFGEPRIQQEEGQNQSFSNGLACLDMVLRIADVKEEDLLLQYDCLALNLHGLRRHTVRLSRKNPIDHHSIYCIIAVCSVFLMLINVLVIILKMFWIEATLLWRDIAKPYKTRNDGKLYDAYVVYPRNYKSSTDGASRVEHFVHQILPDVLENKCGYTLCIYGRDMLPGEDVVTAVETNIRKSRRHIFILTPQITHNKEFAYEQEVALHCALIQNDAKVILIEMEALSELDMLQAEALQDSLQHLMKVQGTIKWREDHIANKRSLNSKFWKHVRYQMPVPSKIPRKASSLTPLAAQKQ
A number is an active result; - = inactive. This excerpt belongs to a sample that is enriched for hits.

SMILES	ST2 IL33 inh
Cc1ccccc1-c1nc2cc(NC(=O)c3ccc4c(c3)OCCO4)ccc2o1	-
O=[N+]([O-])c1ccc(S(=O)(=O)N2C[C@H]3C=C[C@@H]2C3)cc1	-
Cc1cc(C)nc(NC(=O)CCCC(=O)O)c1	-
CC(C)(C)NC(=O)C1(S(=O)(=O)c2ccc(Cl)cc2)CC1	-
CC(=O)N1CCC(N2CC[C@H](c3nc4ccccc4s3)C2)CC1	-
CC(C)(C)NCc1ccc([N+](=O)[O-])cc1	-
O=C(C1CC1)N1CCc2cc(S(=O)(=O)NCc3ccccc3Cl)ccc21	-
CC(C)C(C(=O)O)N1C(=O)c2cccc([N+](=O)[O-])c2C1=O (stereo not given)	-
O=C1C(=Cc2ccc3c(c2)OCO3)C(=O)c2ccccc21	-
COc1ccc(C2SCCN2S(=O)(=O)c2ccc3cccc4c3c2CC4)cc1 (stereo not given)	-
Cc1ccc(NC(=O)c2cccc(S(=O)(=O)Nc3cccc(C(=O)O)c3)c2)cc1	-
CCOCCn1c(CN2CCN(c3cccc(Cl)c3)CC2)nc2c1c(=O)[nH]c(=O)n2C	-
COc1ccc(/C=C2/SC(=Nc3ccc(S(N)(=O)=O)cc3)NC2=O)cc1	37%
COc1ccc(-c2ccc(/C=C3/C(=O)NN(c4ccc(C)c(Cl)c4)C3=O)o2)c([N+](=O)[O-])c1	41%
COc1cc(/C=C2/C(=O)N(c3ccc(Cl)c(Cl)c3)N=C2C)cc(OC)c1OC	55%
O=C1c2ccccc2S(=O)(=O)N1CCCCOc1ccc(Cl)cc1	-
COc1cc(/C=C2/C(=O)N(c3ccc(Cl)c(Cl)c3)N=C2C)ccc1OCC#N	-
Cn1c(/C=C/c2ccc([N+](=O)[O-])o2)nc2ccc(I)cc2c1=O	-
O=C(NC1CC(=O)N(c2ccc(F)cc2)C1)c1ccc(Br)o1 (stereo not given)	-
CCN(CC)CCNC(=O)C1c2cc(OC)c(OC)cc2C(=O)N(C)C1c1ccc(OC)cc1 (stereo not given)	-
O=C(O)C[C@@H]1CCN(C(=O)Cc2ccccc2)C[C@@H]1CCN1CCN(c2cccc(C(F)(F)F)c2)CC1	-
CN1C[C@H](NS(=O)(=O)c2cc(Cl)ccc2Cl)C[C@H]1CO	-
Cc1cc(C)n(CCC(=O)N(Cc2ccccc2Cl)C2CC2)c(=O)n1	-
Cc1ccc(S(=O)(=O)Cc2ccc(C(=O)NCc3ccco3)o2)cc1	-
CCCCC(=O)N1c2ccccc2NC2=C(C(=O)CC(C)(C)C2)C1c1ccc2c(c1)OCO2 (stereo not given)	-
SMILES	ST2 IL33 inh
CCSC1=N/C(=C\c2c(OC)cc(OC)cc2OC)C(=O)S1	38%
O=S(=O)(c1ccc(Br)cc1)N1CCN(Cc2ccccc2)CC1	-
O=C(NCCc1ccccc1)c1cccc(F)c1	-
COc1ccc(OCc2ccccc2F)c(/C=C2\C(=O)NN(c3ccccc3)C2=O)c1	35%
COc1ccc(N=Cc2c(O)ccc3oc4c(c23)CCCC4)cc1	40%
Cc1ccc(CN2C(=O)CSc3ccc(C(=O)NCc4cccnc4)cc32)cc1	-
CC1=C[C@@H](CNC(=O)NC2CCCCC2)[C@H](C(C)C)C[C@H]1CC(=O)O	-
N/C(=N/OC(=O)N1c2ccccc2Sc2ccccc21)c1ccccc1	50%
COc1ccc(-c2cc3ccccc3[nH]2)cc1	-
CSc1nnc(CC2CCN(C(=O)CN(C)Cc3cccnc3)CC2)n1C	-
CSCC[C@@H](C(=O)NC(C)c1ccc2c(c1)OCCO2)N1Cc2ccccc2C1=O (stereo not given in full)	-
COc1cc([N+](=O)[O-])ccc1NC(=O)COc1ccc(Br)cc1C	-
COc1ccc(F)c(-c2nc(CN(C)Cc3cnc(N)nc3)c(C)o2)c1	-
CC(=O)N1CCC(C(=O)N[C@H]2CCN3C(=O)N(c4cccc(C(F)(F)F)c4)C(=O)[C@@H]3C2)CC1	-
COc1ccc(CCNC(=O)c2ccc(Cn3c(=O)[nH]c4ccsc4c3=O)cc2)cc1OC	-
CCOC(CCNC(=O)c1cc2cc3ccc(OC)cc3nc2s1)OCC	-
CCn1c(=O)c(-c2ccc3ccccc3n2)cc2cc(Br)ccc21	36%
CC1=Nc2cc(C(=O)O)ccc2Sc2ccc(Cl)cc21	-
CCn1nc(C)cc1C(=O)N1CCC2(CCCN(Cc3cccc(F)c3F)C2)C1 (stereo not given)	-
Cc1cccn2c(CC(=O)N(C)C(C)c3cccs3)cnc12 (stereo not given)	-
Cc1ncc(C(=O)N2CCNC(C(=O)O)C2)c(-c2ccccc2)n1 (stereo not given)	-
CCCN1C(=O)C(=O)c2cc(Br)ccc21	-
CCc1ccc(S(=O)(=O)N=C2C=C(Nc3ccccc3)C(=O)c3ccccc32)cc1	79.0%
Cc1cc(Br)cc(C)c1N1C(=O)C2C3CCC(C3)C2C1=O (stereo not given)	-
CN(CCC(O)c1ccccc1)c1ncc(F)c(N2CCOCC2)n1 (stereo not given)	-
SMILES	ST2 IL33 inh
CC1=NN(c2ccccc2)C(=O)/C1=C/c1ccccc1OCc1ccc(C(=O)O)cc1	-
CCOC(=O)c1nn(CCc2ccc(OC)cc2)c2c1CN(Cc1cccn1-c1ccccn1)CC2	-
COc1ccc(OC)c(N2C(=O)C3CCCCC3C2=O)c1 (stereo not given)	-
CC1(C)CC(=O)C2=C(C1)Nc1cc(C(=O)c3ccccc3)ccc1NC2c1cccs1 (stereo not given)	-
Cc1ccc(NC(=O)c2ccc(Cl)cc2Cl)cc1[N+](=O)[O-]	-
O=[N+]([O-])c1cccc(CN2CCCCC2CCO)c1 (stereo not given)	-
COC(=O)c1nc2n(n1)C(c1ccc(C)cc1)C(C(=O)OC1CCCCC1)=C(C)N2 (stereo not given)	-
CCOc1ccc(-n2c(=O)c3sccc3n(CC(=O)Nc3cc(C)[nH]n3)c2=O)cc1	-
O=C(NCc1cccnc1N1CCCC(O)C1)c1ccccn1 (stereo not given)	-
CCn1c(C(C)NC(C)=O)nc2ccccc21 (stereo not given)	-
N#Cc1cc(C#N)c(SCc2ccc([N+](=O)[O-])cc2)nc1N	-
COCCCNC(=O)C1c2cc(OC)c(OC)cc2C(=O)N(C)C1c1ccc(OC)cc1 (stereo not given)	-
CCCN(Cc1cccc([N+](=O)[O-])c1)CC1CC1	96%
O=c1oc2ccccc2cc1-c1nc(-c2cccs2)cs1	51%
Cc1ccc(C)c(S(=O)(=O)N=C2C=C(Nc3ccccc3)C(=O)c3ccccc32)c1	88%
Cc1c(N)cc(C(=O)O)cc1[N+](=O)[O-]	-
CC(C)(C)c1ccnc(N[C@H]2CO[C@H]3[C@@H]2OC[C@@H]3NC(=O)C2CCCCC2)n1	-
Cc1nc(CCC(=O)N2CCC3(CCCN(Cc4ccccc4F)C3)C2)n[nH]1 (stereo not given)	-
CN(C(=O)c1cccs1)C(Cc1ccccc1)C1CCN(C(=O)C2=CCCC2)CC1 (stereo not given)	-
CCCCOc1ccccc1C(=O)N1CCC(N2CCCC2=O)CC1	-
CCOc1ccc(/C=N\OC(=O)c2cccc([N+](=O)[O-])c2)cc1	-
CN1C(=O)[C@H]2CN(C(=O)c3cc(COc4cccc(F)c4)[nH]n3)C[C@H]2C1=O	-
CCOC(=O)c1oc2ccccc2c1NC(=O)COc1ccc(OCC)cc1	-
CN(C)C(=O)c1ccc2c(c1)NC(=O)C1CCCCN21 (stereo not given)	-
Cc1ccc(N=Cc2cc(C)cc([N+](=O)[O-])c2O)c(Cl)c1	30%
CN1CCN(c2cc(N3CCN(CCO)CC3)ccc2[N+](=O)[O-])CC1	-
N#CSC(C#N)Cc1ccc([N+](=O)[O-])cc1 (stereo not given)	51%
O=C(CSc1cn(Cc2ccc(Cl)cc2)c2ccccc12)NCc1ccco1	-
Cn1c(=O)c2c(ncn2CC(=O)Nc2ccccn2)n(C)c1=O	-
